Screening data from PubChem.
MRP resist rev: reversal of MRP1-mediated doxorubicin resistance, primary screen, H69AR cells, doxorubicin co-treatment; AID 602, 2007; differential viability (reversal), % at 10 µM; 0.04% of 85,000 active; H69AR cells + 2 uM doxorubicin, CellTiter-Glo, 72 h;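 active = viability drop by adding the cancer drug above about 55%, with treated viability meeting a 40% cutoff, limit read from the data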;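 note: viability without doxorubicin minus viability with 2 µM doxorubicin for each compound; larger differential means the compound sensitizes cells more to doxorubicin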
MRP1 act: H69AR viability gain despite doxorubicin, primary screen, MRP-1 activator project, H69AR cells, CellTiter-Glo; viability rescue; viability increase, % at 10 µM; 0.61% of 140,000 active;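 active = viability gain under doxorubicin at or above a set limit, the compound median plus 3 SD, cut at about 4.7% in these data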;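 note: MRP-1 overexpressing cells given doxorubicin 25 µM after compound pretreatment; 18-22 h compound pretreatment then 72 h with doxorubicin before readout; 0% = doxorubicin-only wells and 100% = vehicle-treated cells without doxorubicin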
CYP2C19 activ: human CYP2C19 activators, primary screen, biochemical, luminescence. recombinant CYP2C19, luciferin-H EGE luminescence; hits give high values; 0 = fully inhibited enzyme, 1 = untreated enzyme. activation factor at 5 µM. 96,000 tested, under 10 active. Cytochrome P450 2C19 (Homo sapiens), P33261. AID 1025, 2008;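 active = activation factor of at least 2 at 5 µM in the primary screen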;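 note: 0 = wells with 2.5 mM tranylcypromine and 1 = vehicle-only wells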
CYP2C9 act: human CYP2C9 activators, primary screen, biochemical, luminescence | activation factor at 5 µM | recombinant CYP2C9, luciferin-H conversion; hits give high values; factor 1 = untreated enzyme, 0 = blocked | 1.4% of 96,000 active | Cytochrome P450 2C9 (Homo sapiens), P11712;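 active = activation factor of 2 or more for CYP2C9 at a 5 µM dose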;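 note: 0 = sulfaphenazole-blocked wells and 1 = vehicle-only wells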
Target sequence (P11712 whole entry, looked up): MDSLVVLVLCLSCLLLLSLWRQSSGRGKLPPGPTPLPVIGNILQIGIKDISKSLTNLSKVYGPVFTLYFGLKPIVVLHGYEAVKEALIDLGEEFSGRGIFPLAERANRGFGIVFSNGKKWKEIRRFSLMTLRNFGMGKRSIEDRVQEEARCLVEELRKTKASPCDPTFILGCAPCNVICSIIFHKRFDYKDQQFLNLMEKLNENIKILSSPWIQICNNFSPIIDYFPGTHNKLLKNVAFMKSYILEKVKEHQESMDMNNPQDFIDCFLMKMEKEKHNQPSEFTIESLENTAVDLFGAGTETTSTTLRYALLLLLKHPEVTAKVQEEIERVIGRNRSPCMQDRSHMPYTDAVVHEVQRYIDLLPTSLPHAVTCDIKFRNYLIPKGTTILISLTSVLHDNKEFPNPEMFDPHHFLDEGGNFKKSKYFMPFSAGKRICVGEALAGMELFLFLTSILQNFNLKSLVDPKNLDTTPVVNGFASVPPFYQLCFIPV
CYP2C9 inh: blockers of cytochrome P450 2C9 activity – biochemical, luminescence, ADME assay, primary screen; P11712; CYP2C9 Supersomes, luciferin-H conversion; inhibition, % at 5 µM; 20% of 96,000 active;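 active = blocking of liver enzyme CYP2C9 beyond about 50% at 5 µM, limit read from the data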
CYP2C19 inh: blockers of cytochrome P450 2C19 activity – biochemical, luminescence, ADME assay, primary screen; inhibition, % at 5 µM; CYP2C19 Supersomes, luciferin-H EGE luminescence, 30 min; AID 778, 2007; P33261; 21% of 96,000 active;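 active = CYP2C19 inhibition above a set limit at 5 µM in the primary screen, cut at about 50% in these data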;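 note: plate controls were negative control wells for no effect and 2.5 mM tranylcypromine positive control for full effect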
* = called active by the depositor. Most compounds without a hit are left out; they make up all but 21% or so of the library.

For Cc1cc2cc(CNC(=O)Cc3cccs3)ccc2n1C the results were MRP resist rev -32.
For O=C(CNC(=O)c1cnccn1)Nc1ccc(F)c(F)c1F the results were MRP resist rev 16, MRP1 act 1, CYP2C19 activ 0.5, CYP2C9 act 0.9, CYP2C9 inh 6 and CYP2C19 inh 46.
Screening CCOc1cc(S(=O)(=O)N2CCC(C(N)=O)CC2)ccc1F returned MRP resist rev 3, MRP1 act 0, CYP2C19 activ 1.1, CYP2C9 act 1.1, CYP2C9 inh -10 and CYP2C19 inh -7.
For CC(=O)Nc1c(C(=O)N2CCOCC2)cnn1-c1ccc(C)c(C)c1 the results were MRP resist rev -10, MRP1 act -1, CYP2C19 activ 0.9, CYP2C9 act 1, CYP2C9 inh -4 and CYP2C19 inh 9.
`O=C(Nc1ccccc1N1CCCC1)c1ccc(Br)o1` gave MRP resist rev -10, MRP1 act -1, CYP2C19 activ 0.4, CYP2C9 act 0.5, CYP2C9 inh 53* and CYP2C19 inh 57*.
For CCN(CC)S(=O)(=O)c1cc(C(=O)Nc2ccccc2C(=O)O)ccc1OC the results were MRP resist rev -1, MRP1 act 0, CYP2C19 activ 0.9, CYP2C9 act 0.1, CYP2C9 inh 86* and CYP2C19 inh 13.
For COc1ccc(NC(=O)c2nc3nccc(C)n3n2)cn1 the results were MRP resist rev 2, MRP1 act 0, CYP2C19 activ 1.1, CYP2C9 act 1.2, CYP2C9 inh -19 and CYP2C19 inh -10.
`Cc1nnc(SCC(=O)Nc2cccc(C(F)(F)F)c2)[nH]c1=O` gave MRP resist rev 5, MRP1 act 1, CYP2C19 activ 1.1, CYP2C9 act 0.8, CYP2C9 inh 22 and CYP2C19 inh -6.
Screening O=C(CO/N=C/c1cccc([N+](=O)[O-])c1)Nc1ccc2ccccc2c1 returned MRP resist rev -20, MRP1 act 1, CYP2C19 activ 1.1, CYP2C9 act 0.1, CYP2C9 inh 88* and CYP2C19 inh -11.
For COCCn1c(SCC(=O)NNC(=O)c2ccccc2)nc2ccccc2c1=O the results were MRP1 act -2.
FC(F)(F)c1ccc(Sc2nnc(-c3cccs3)n2CC2CCCO2)nc1 (stereo unspecified) was read as MRP resist rev 12, MRP1 act -1, CYP2C19 activ 0.1, CYP2C9 act 0.5, CYP2C9 inh 52* and CYP2C19 inh 91*.
For C=CCNc1cc(C)oc(=O)c1C(=O)CCC the results were MRP resist rev 18, MRP1 act 0, CYP2C19 activ 1, CYP2C9 act 1.3, CYP2C9 inh -26 and CYP2C19 inh -2.
Screening O=C(NCCN1CCN(c2ccccc2)CC1)c1cccn2c(=O)c3cc(Cl)ccc3nc12 returned MRP resist rev 22, MRP1 act 1, CYP2C19 activ 0.6, CYP2C9 act 0.4, CYP2C9 inh 64* and CYP2C19 inh 39.
`COC(=O)c1cc2c(C)nn(-c3ccccc3)c2s1` gave MRP resist rev 3, MRP1 act -5, CYP2C19 activ 0.5, CYP2C9 act 0.9, CYP2C9 inh 10 and CYP2C19 inh 52*.
Screening CC(C)N(C(=O)c1ccccc1-c1ccccc1)C(C)C returned MRP resist rev 11, MRP1 act 0, CYP2C19 activ 0.7, CYP2C9 act 0.8, CYP2C9 inh 20 and CYP2C19 inh 26.
CC(=O)N(/N=C/c1cccc(C)c1)c1nc(-c2ccc(Br)cc2)cs1 was read as MRP1 act 0, CYP2C19 activ 0.7, CYP2C9 act 0.9, CYP2C9 inh 9 and CYP2C19 inh 28.
For Cc1ccc(S(=O)(=O)Cc2ccc(C(=O)N3CCN(Cc4ccccc4)CC3)o2)cc1 the results were MRP resist rev -1, MRP1 act -4, CYP2C19 activ 0.6, CYP2C9 act 0.1, CYP2C9 inh 92* and CYP2C19 inh 41.
CCCCCCCN=CC1=C(O)CC(c2ccccc2)CC1=O (stereo unspecified) was read as MRP1 act -2.
CCCS(=O)(=O)N1CCCC(C(=O)NCCc2ccc(OC)c(OC)c2)C1 (stereo unspecified) was read as MRP1 act -1, CYP2C19 activ 0.9, CYP2C9 act 0.9, CYP2C9 inh 10 and CYP2C19 inh 7.
Screening CSc1ccc(CNc2ccccc2)cc1 returned MRP1 act 0, CYP2C19 activ 0.1, CYP2C9 act 0.9, CYP2C9 inh 9 and CYP2C19 inh 92*.
`CCOC(=O)CSc1nc(NCc2ccco2)c2ccccc2n1` gave MRP resist rev -7, MRP1 act -4, CYP2C19 activ 0.6, CYP2C9 act 0.6, CYP2C9 inh 38 and CYP2C19 inh 36.
Screening COc1cccc(Cn2c(Oc3ccccc3)nc3c2c(=O)n(C)c(=O)n3C)c1 returned MRP1 act 0, CYP2C19 activ 0.6, CYP2C9 act 0.2, CYP2C9 inh 85* and CYP2C19 inh 44.
`CCC(C(=O)NCc1ccco1)N(C(=O)CNS(=O)(=O)c1ccccc1)C1CCCCC1` (stereo unspecified) gave MRP resist rev 1, MRP1 act -1, CYP2C19 activ 0.3, CYP2C9 act 0.6, CYP2C9 inh 37 and CYP2C19 inh 71*.
`O=C(CCc1ccc(S(=O)(=O)N2CCCCC2)cc1)c1nnc(-c2ccccc2)o1` gave MRP resist rev 4, MRP1 act -2, CYP2C19 activ 0.3, CYP2C9 act 0.6, CYP2C9 inh 41 and CYP2C19 inh 74*.
Screening CCCc1nc2ccccc2c(C(=O)OCC(=O)NCc2ccco2)c1CC returned MRP resist rev -8, MRP1 act -3, CYP2C19 activ 0.5, CYP2C9 act 0.3, CYP2C9 inh 70* and CYP2C19 inh 46.
O=C(Cn1c(C(F)(F)F)nc2ccccc21)c1ccccc1 was read as MRP1 act -3, CYP2C19 activ 0.5, CYP2C9 act 0.6, CYP2C9 inh 39 and CYP2C19 inh 53*.
`CSc1nc2nccc(-c3ccc(Oc4ccccc4)cc3)n2n1` gave MRP resist rev 2, MRP1 act -3, CYP2C19 activ 0.5, CYP2C9 act 0.4, CYP2C9 inh 56* and CYP2C19 inh 51*.
Screening CCCN1CCN(C(=S)Nc2ccccc2C(F)(F)F)CC1 returned MRP1 act 1.
`COC(=O)c1ccccc1S(=O)(=O)Nc1ccc2cn[nH]c2c1` gave MRP resist rev 11, MRP1 act -1, CYP2C19 activ 0.1, CYP2C9 act 0.2, CYP2C9 inh 80* and CYP2C19 inh 89*.
`c1ccc(-c2cc(CSc3nc4ccccc4[nH]3)on2)cc1` gave MRP resist rev 7, MRP1 act 1, CYP2C19 activ 0.7, CYP2C9 act 0.4, CYP2C9 inh 62* and CYP2C19 inh 28.
Screening CCCCC(=O)Nc1ccc(C(=O)NNC(=O)CCCOc2ccc(Cl)cc2Cl)cc1 returned MRP1 act -1.
Screening Cc1cc(C)c2c3c(cn2n1)c(=O)n(C)c(=O)n3C returned MRP resist rev -5.
